Measured values published in PubChem BioAssay AID1745845 (National Center for Advancing Translational Sciences (NCATS), 2022).
Where “and” joins values, the source holds several entries; their conditions need not be identical. Identical values can stand only once. In all, about 360,000 compounds went through this assay and about 2,600 (0.72%) were called active. Roughly 5% stayed inconclusive and do not appear here. Calls come from the whole dose curve; as a rule, active = well fitted inhibition curve with a large enough effect; inconclusive = small, poorly fitted or top-dose-only effect; inactive = no such curve, though single readings can be large or run the other way. The sample as a whole holds a higher share of actives than the screen did. Some compounds were tested as several samples or in several runs, with calls that do not always agree.

assay: Primary qHTS for Inhibitors of ATXN expression; settings: HEK-293 ATXN2-luciferase reporter, luminescence, 24 h; series mostly up to 57 µM; activity change, negative = inhibition: at the top concentration; note: nearly all actives have a fitted effect of over 55% in size
In short: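 qHTS (up to 57 uM final) was run with 24 h compound exposure of reporter cells at 37 °C. Each well was multiplexed: SteadyGlo luminescence measured ATXN2-luciferase expression after a fluorogenic Gly-Phe-AFC viability readout (25 uM final).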
% is set by controls: 0 for no effect and ±100 for the full control effect; potency is the fitted concentration of half-maximal effect.

| SMILES | activity change, negative = inhibition | Potency |
| --- | --- | --- |
| Cc1cc(C)c2sc(NC(=O)c3ccc(S(=O)(=O)N4CCCC4)cc3)nc2c1 | 9.87% (inactive) |  |
| O=C(CN1C(=O)c2ccccc2S1(=O)=O)N1CCc2ccccc21 |  | 2.51 µM (active) |
| CCCCN(CCCC)CCC(O)c1cc2c(Cl)cc(Cl)cc2c2cc(C(F)(F)F)ccc12 (centres undefined) |  | inactive and 31.6 µM (active) |
| Cc1ccccc1CSCCNC(=O)C1CCN(S(=O)(=O)Cc2ccccc2)CC1 | -4.49% (inactive) |  |
| CCOC(=O)C/C(C)=N\Nc1ccc([N+](=O)[O-])cc1[N+](=O)[O-] | 0% (inactive) |  |
| COc1ccc(CNC(=O)CSc2nc3ccccc3nc2Cc2ccccc2)cc1 | 6.56% (inactive) |  |
| COC(=O)c1c(NC(=O)CCCOc2ccccc2)sc2c1CCC(C)C2 (centres undefined) | 1.43% (inactive) |  |
| OCCC#Cc1ccc(N2C(c3ccsc3)=Cc3ccc(F)cc3C2c2c[nH]c3ccccc23)cc1 (centres undefined) | -24.8% (inactive) |  |
| Cc1onc(C(=O)NCc2ccc(F)cc2)c1[N+](=O)[O-] | -8.25% (inactive) |  |
| O=C(N/N=C/c1ccccn1)C12CC3CC(CC(C3)C1)C2 | -2.2% (inactive) |  |
| CCOc1ccc(OCC)c(NC(=O)c2c(C)nn(-c3ccccc3)c2-n2cccc2)c1 | 31.2% (inactive) |  |
| Cc1ccc(C)c(N2CCN(C(=O)C3CCC(CNS(=O)(=O)c4cccs4)CC3)CC2)c1 (centres undefined) | -3.18% (inactive) |  |
| CC(C)(C)c1nc(-c2cccc(NS(=O)(=O)c3c(F)cccc3F)c2F)c(-c2ccnc(N)n2)s1 | -14.8% (inactive) |  |
| COc1cccc(NC(=O)C2CCN(c3cc(C)nc4c(-c5ccc(Cl)cc5)c(C)nn34)CC2)c1 | 4.91% (inactive) |  |
| CCCc1c2oc(C(=O)O)cc(=O)c2cc2c(=O)cc(C(=O)O)n(CC)c12 | 3.26% (inactive) |  |
| COc1cc(NC(=O)CN2CCN(S(=O)(=O)c3ccc(Br)cc3)CC2)cc(OC)c1 | 2.9% (inactive) |  |
| Cc1cc2ccccc2n1CCNC(=O)c1ccc(F)cc1 | 5.13% (inactive) |  |
| CC(O)CNCCOc1cccc(Oc2ccccc2)c1 (centres undefined) | -14.2% (inactive) |  |
| O=C(CCl)N(Cc1cccc([N+](=O)[O-])c1)c1cccc(Cl)c1 |  | 2.38 µM (active) |
| CCCCNC(=O)C1CCCN(c2nnc(C)c3c(C)n(-c4ccc(Cl)cc4)nc23)C1 (centres undefined) | -7.69% (inactive) |  |
| O=C(OCCN1CCOCC1)c1cccnc1Nc1cccc(C(F)(F)F)c1 | -16.6% (inactive) |  |
| COc1ccccc1NC(=O)CC(NCCN(C)C)C(=O)O (centres undefined) | -5.08% (inactive) |  |
| Cc1cc(Nc2cccc(C(F)(F)F)c2)nc2ccc(NC(=O)c3ccc(=O)[nH]c3)cc12 | -12.6% (inactive) |  |
| Cc1ccc(CN2CCCn3nc(C(=O)NCc4ccccc4Cl)cc3C2=O)cc1 | -27.7% (inactive) |  |

| SMILES | activity change, negative = inhibition | Potency |
| --- | --- | --- |
| CC(=O)OC[C@@H]1O[C@@H](n2ccc(=O)[nH]c2=O)[C@H](OC(C)=O)[C@H]1OC(C)=O | -15.2% (inactive) |  |
| CC1=C(C(=O)N(C(C)C)C(C)C)CC(CC(=O)NCCCCc2ccccc2)C(=O)N1CCC1=CCCCC1 (centres undefined) | -11.7% (inactive) |  |
| O=C(CCN1CCN(C/C=C/c2ccccc2)CC1)Nc1ccccc1Cl | -14.6% (inactive) |  |
| CCc1nc2c(cnn2-c2ccc(C)cc2)c(=O)n1-c1ccc(C)cc1 | 8.05% (inactive) |  |
| CN(C)S(=O)(=O)c1ccc(Oc2ccc(S(=O)(=O)N(C)C)cc2)cc1 | -15.9% (inactive) |  |
| O=C(COC(=O)CN1C(=O)C2CCCCC2C1=O)Nc1ccc(F)c(F)c1F (centres undefined) | -0.766% (inactive) |  |
| O=C1CC(c2ccc(F)cc2F)c2cc3c(cc2N1)OCO3 (centres undefined) | -15.4% (inactive) |  |
| NC(=O)C1(Nc2ccccc2Cl)CCCC1 | -7.8% (inactive) |  |
| O=C(Nc1ccc(O)c(-c2nc3ccccc3o2)c1)c1ccc(-c2cccc(Cl)c2)o1 | -8.53% (inactive) |  |
| CCCCS(=O)(=O)c1oc(-c2cccs2)nc1S(=O)(=O)c1ccccc1 |  | 3.16 µM (active) |
| CCn1c(/C=C/c2ccc([N+](=O)[O-])o2)nc2ccccc2c1=O |  | 8.91 µM (active) |
| C=CCC[C@@H](CCCCC)OC(=O)/C=C/[C@@H](O)[C@H](O)C[C@H](O)CC=C | -13.5% (inactive) |  |
| Cc1ccnc(NC(=O)C2CCN(S(=O)(=O)c3c(C)c(C)cc(C)c3C)CC2)c1 |  | 7.94 µM (active) |
| Cc1ccc(-n2ncc3c(=O)n(Cc4cccc(C(F)(F)F)c4)cnc32)cc1C | 9.19% (inactive) |  |
| COc1ccc(NC(=O)C2CCCN(S(=O)(=O)c3c(C)[nH]c(=O)[nH]c3=O)C2)c(OC)c1 (centres undefined) | -1.52% (inactive) |  |
| CCCC(C(=O)OCCN(CC)CC)(c1ccccc1)c1ccccc1 |  | 31.6 µM (active) |
| CC1(C(=O)NCc2ccco2)Cc2c(-c3ccc4c(c3)OCO4)ccnc2O1 (centres undefined) | -16% (inactive) |  |
| COc1cc2c(cc1OC)CN(CC(=O)Nc1ccc(F)cc1)CC2 | -13.5% (inactive) |  |
| Cc1cc(C(C)(C)C)cc(C)c1N | -8.09% (inactive) |  |
| COc1cc(Nc2ncc(F)c(Nc3ccc4c(n3)NC(=O)C(C)(C)O4)n2)cc(OC)c1OC | 25.8% (inactive) |  |
| CCC(CC)C(=O)N1CCc2cc(OC)c(OC)cc2C1COc1ccc(F)cc1 (centres undefined) | -18.3% (inactive) |  |
| CO[C@H]1C=CO[C@@]2(C)Oc3c(C)c(O)c4c(O)c(c(/C=N/N5CCN(C)CC5)c(O)c4c3C2=O)NC(=O)/C(C)=C\C=C[C@H](C)[C@H](O)[C@@H](C)[C@@H](O)[C@@H](C)[C@H](OC(C)=O)[C@@H]1C | 16.3% (inactive) |  |
| O=C1NC(=O)C(=Cc2cccc(C(F)(F)F)c2)S1 | 21.6% (inactive) |  |
| COc1ccc(OC)c(CNC(=O)Cn2nc(C)c3c(C)n(-c4ccccc4)nc3c2=O)c1 | -14.1% (inactive) |  |

| SMILES | activity change, negative = inhibition | Potency |
| --- | --- | --- |
| CCOC(=O)c1ccc(NC(=O)CCn2cnnn2)cc1 | 10.7% (inactive) |  |
| CCCCN(CC)C(=S)Nc1ccc2nc3n(c(=O)c2c1)CCCCC3 | 1.25% (inactive) |  |
| N#Cc1ccccc1Cn1cnc2nc3c(cc2c1=O)CCCC3 | 15.7% (inactive) |  |
| C[C@]12CCC3=C4CCC(=O)C=C4CC[C@@H]3[C@H]1CC[C@@]2(O)CC#N | 15.3% (inactive) |  |
| COc1ccc(NC(=O)C(=O)NCc2ccco2)cc1 | 26.5% (inactive) |  |
| c1ccc2c(c1)C(=NC1CCCCC1)NC2=NC1CCCCC1 |  | 28.2 µM (active) |
| Cc1ccccc1Cn1nc(C)c(NC(=O)c2cc(-c3ccc(F)cc3)on2)c1C | -0.902% (inactive) |  |
| CN(C)CCCN(C(=O)c1ccc(S(=O)(=O)N2CCCCCC2)cc1)c1nc2ccc(Br)cc2s1 |  | 31.6 µM (active) |
| O=C(NC(Nc1nc2ccc([N+](=O)[O-])cc2s1)(C(F)(F)F)C(F)(F)F)c1ccccc1 |  | 0.891 µM (active) |
| COc1cc(OC)c(NC(=O)c2cnc(N3CCCC3)nc2C)cc1Cl | 1.88% (inactive) |  |
| CC1CCCCN1S(=O)(=O)c1ccc(F)c(C(=O)Nc2ccccc2C(F)(F)F)c1 (centres undefined) | 5.86% (inactive) |  |
| CC(C)Cc1ccc(-c2cc3nc(NCc4cccc(Cl)c4)ccn3n2)cc1 | 8.54% (inactive) |  |
| CON=C(C(=O)N[C@@H]1C(=O)N2C(C(=O)OCOC(=O)C(C)(C)C)=C(C=Cc3scnc3C)CS[C@H]12)c1csc(N)n1 | 6.17% (inactive) |  |
| CCOc1ccc(-c2nonc2NC(=O)c2oc3ccc(C)cc3c2C)cc1OCC | 9.19% (inactive) |  |
| COc1ccc(OC)c(-c2nc(C(N)=O)c3c(n2)n(-c2ccc4c(c2)OCO4)c(=O)n3C)c1 | 4.99% (inactive) |  |
| Cc1cc(Br)cn2c(Cc3cccc(F)c3)c(-c3cccc(Br)c3)nc12 | 0% (inactive) |  |
| CCc1ccc(Nc2nn3c(=O)c4cc5c(cc4nc3s2)OCO5)cc1 | 8.02% (inactive) |  |
| Oc1ccc2ccccc2c1N=Nc1nccs1 |  | 3.55 µM (active) |
| CC1CCCCC1NC(=O)/C(C#N)=C/C=C/c1ccccc1[N+](=O)[O-] (centres undefined) |  | 3.16 µM (active) |
| Cc1ccc2nc(CNC(=O)c3ccccc3)[nH]c2c1 | 71.8% (inactive) |  |
| CCCCN1C(=O)C(C)=C(C)C1OCCc1ccc(OC)c(OC)c1 (centres undefined) | -2.38% (inactive) |  |
| COc1ccccc1CNC(=O)c1ccccc1NC(=O)c1nsc2ccccc12 | 16.5% (inactive) |  |
| Cc1ccc(SCC(=O)Nc2ccc3oc(-c4ccccc4C)nc3c2)cc1 | 4.47% (inactive) |  |
| CCOc1cc2ccccc2cc1C(=O)Nc1ccccn1 | 6.94% (inactive) |  |

| SMILES | activity change, negative = inhibition | Potency |
| --- | --- | --- |
| Cc1cc(Nc2cc(CN3CCOCC3)c3nc(C)c(Cc4ccc(Cl)cc4F)n3n2)n[nH]1 |  | 19.3 µM (active) |
| CC(C)Sc1oc(-c2cccs2)nc1S(=O)(=O)c1ccc(Cl)cc1 | -4.47% (inactive) |  |
| Cc1ccc(C)c(N2CCN(C(=O)CCc3nc4ccccc4[nH]3)CC2)c1 | -22.2% (inactive) |  |
| O=C(Nc1ccccn1)C1CCN(S(=O)(=O)c2ccccc2)CC1 | 30.1% (inactive) |  |
| O=[N+]([O-])c1ccccc1/C=C/CN1CCC(O)CC1 | -12.1% (inactive) |  |
| Cc1cc(NC(=O)/C=C/C(=O)N(CC(=O)NC2CCCC2)c2ccc(F)cc2)no1 | -16.6% (inactive) |  |
| NC(=O)C(=O)N/N=C/c1ccc([N+](=O)[O-])o1 | -10.7% (inactive) |  |
| COc1ccc(S(=O)(=O)NCCSc2nnnn2-c2ccccc2)cc1 | -23.7% (inactive) |  |
| CCCCOc1ccc(CN2C(=O)C(=O)c3cc(Br)cc(C)c32)cc1OC |  | 31.6 µM (active) |
| COc1ccc(-c2c(C)c3ccc(O)c(CN4CCCC4)c3oc2=O)cc1OC | -15.7% (inactive) |  |
| O=c1oc2ccccc2cc1-c1cn(-c2ccccc2)c(=S)[nH]1 |  | 8.91 µM (active) |
| CC1(C)OC[C@@H](COC(=O)CCc2ccc(OC[C@@H](O)CNCCNC(=O)N3CCOCC3)cc2)O1 | 1.02% (inactive) |  |
| CC(NCc1ccc2c(c1)nc(NC(=O)c1ccc(-c3cn[nH]c3)s1)n2CC(C)(C)O)C(C)(C)C (centres undefined) |  | 0.968 µM (active) |
| c1c2c(cc3sc(N4CCCCC4)nc13)OCCO2 |  | 7.94 µM (active) |
| OC(c1ccc(Cl)cc1)c1ncc(-c2ccc(Cl)cc2)[nH]1 (centres undefined) | -18.9% (inactive) |  |
| CCc1nc2ccc(C(=O)N(C)CCN(C)C)cn2c1N(CC)CCOC | 7.83% (inactive) |  |
| COc1cc(C(=O)OC(C)C(=O)NCC2CCCCC2)cc(NC(=O)c2ccco2)c1OC (centres undefined) |  | 25.1 µM (active) |
| Cc1nnc(N2CCCC(C(=O)NCCN(C)C)C2)c2nn(-c3ccccc3)c(C)c12 (centres undefined) | -23.9% (inactive) |  |
| CC(C)CC(=O)NCC(c1ccc2c(c1)OCO2)N1CCN(c2ccc(F)cc2)CC1 (centres undefined) | -12.6% (inactive) |  |
| NC(N)=N/N=C/c1ccc(OCc2ccc(Cl)cc2Cl)cc1 |  | 22.4 µM (active) |
| Cc1ccccc1-n1c(=O)c2ccccc2n(Cc2ccc(F)cc2)c1=O | -10.8% (inactive) |  |
| Cc1c(Cl)cccc1NC(=O)C(=O)NCCc1csc2nc(-c3ccccc3F)nn12 | -5.63% (inactive) |  |
